# In the supplement of paper PMC6897291:
# Several values for one entry are separate records, joined by “and”; a condition that tells them apart may be missing. Equal values may be shown once.
# Tests used:
# [1] = test system: RIVA; experiment: growth inhibition by drug alone (1 - RLU/untreated control) (fraction); higher = stronger inhibition; conditions: 177Lu-lilotomab satetraxetan 0 ug/ml
# How it was run: (§1)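 Plates pre-printed with the Selleck Cambridge Cancer Compound library at 10/100 nM (RIVA) or 10/1,000 nM (U-2932) received 3,000 cells/well. These cells had been washed after 18 h untreated or with a radiolabelled anti-CD37 antibody conjugate (~600 MBq/mg; 0.5 µg/ml RIVA, 1 µg/ml U-2932). Growth inhibition was obtained from RealTime-Glo luminescence in relation to untreated no-drug wells. Each daily read from day 3, taken after 1 h at 37°C, was converted as 1 − RLU/mean of 48 such wells per plate.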
# [2] = test system: U-2932; experiment: growth inhibition by drug plus 177Lu-lilotomab satetraxetan (1 - RLU/untreated control) (fraction); higher = stronger inhibition; conditions: 177Lu-lilotomab satetraxetan 1 ug/ml
# How it was run: as §1
# [3] = test system: RIVA; experiment: as above; conditions: 177Lu-lilotomab satetraxetan 0.5 ug/ml
# How it was run: as §1
# [4] = test system: U-2932; experiment: growth inhibition by drug alone (1 - RLU/untreated control) (fraction); higher = stronger inhibition; conditions: 177Lu-lilotomab satetraxetan 0 ug/ml
# How it was run: as §1
Structure (SMILES),"growth inhibition by drug alone ([1]; 10 nM, time (day): 3)","growth inhibition by drug alone ([1]; 10 nM, time (day): 4)","growth inhibition by drug alone ([1]; 10 nM, time (day): 5)","growth inhibition by drug alone ([1]; 10 nM, time (day): 6)","growth inhibition by drug alone ([1]; 100 nM, time (day): 3)","growth inhibition by drug alone ([1]; 100 nM, time (day): 4)","growth inhibition by drug alone ([1]; 100 nM, time (day): 5)","growth inhibition by drug alone ([1]; 100 nM, time (day): 6)","growth inhibition by drug plus 177Lu-lilotomab satetraxetan ([2]; 10 nM, time (day): 3)","growth inhibition by drug plus 177Lu-lilotomab satetraxetan ([2]; 10 nM, time (day): 4)","growth inhibition by drug plus 177Lu-lilotomab satetraxetan ([2]; 10 nM, time (day): 5)","growth inhibition by drug plus 177Lu-lilotomab satetraxetan ([2]; 10 nM, time (day): 6)","growth inhibition by drug plus 177Lu-lilotomab satetraxetan ([2]; 1000 nM, time (day): 3)","growth inhibition by drug plus 177Lu-lilotomab satetraxetan ([2]; 1000 nM, time (day): 4)","growth inhibition by drug plus 177Lu-lilotomab satetraxetan ([2]; 1000 nM, time (day): 5)","growth inhibition by drug plus 177Lu-lilotomab satetraxetan ([2]; 1000 nM, time (day): 6)","growth inhibition by drug plus 177Lu-lilotomab satetraxetan ([3]; 10 nM, time (day): 3)","growth inhibition by drug plus 177Lu-lilotomab satetraxetan ([3]; 10 nM, time (day): 4)","growth inhibition by drug plus 177Lu-lilotomab satetraxetan ([3]; 10 nM, time (day): 5)","growth inhibition by drug plus 177Lu-lilotomab satetraxetan ([3]; 10 nM, time (day): 6)","growth inhibition by drug plus 177Lu-lilotomab satetraxetan ([3]; 100 nM, time (day): 3)","growth inhibition by drug plus 177Lu-lilotomab satetraxetan ([3]; 100 nM, time (day): 4)","growth inhibition by drug plus 177Lu-lilotomab satetraxetan ([3]; 100 nM, time (day): 5)","growth inhibition by drug plus 177Lu-lilotomab satetraxetan ([3]; 100 nM, time (day): 6)","growth inhibition by drug alone ([4]; 10 nM, time (day): 3)","growth inhibition by drug alone ([4]; 10 nM, time (day): 4)","growth inhibition by drug alone ([4]; 10 nM, time (day): 5)","growth inhibition by drug alone ([4]; 10 nM, time (day): 6)","growth inhibition by drug alone ([4]; 1000 nM, time (day): 3)","growth inhibition by drug alone ([4]; 1000 nM, time (day): 4)","growth inhibition by drug alone ([4]; 1000 nM, time (day): 5)","growth inhibition by drug alone ([4]; 1000 nM, time (day): 6)"
CO[C@@H](C(=O)N1Cc2[nH]nc(NC(=O)c3ccc(N4CCN(C)CC4)cc3)c2C1)c1ccccc1,-0.0286,-0.0311,-0.0917,-0.234,0.138,0.0638,0.148,0.29,0.00406,0.0748,0.116,0.142,0.398,0.469,0.53,0.634,0.555,0.594,0.603,0.604,0.514,0.615,0.685,0.776,,,,,,,,
COc1cc(N2CCC(N3CCN(C)CC3)CC2)ccc1Nc1ncc(Cl)c(Nc2ccccc2S(=O)(=O)C(C)C)n1,-0.00616,-0.0284,-0.166,-0.627,-0.194,-0.141,-0.341,-0.647,-0.0224,0.0234,0.0221,0.0517,0.226,0.3,0.325,0.525,0.354,0.492,0.509,0.521,0.198,0.273,0.278,0.268,,,,,,,,
N#CC(c1ccnc(NCCc2cccnc2)n1)c1nc2ccccc2s1 (configuration not stated) [JNK Inhibitor V],-0.285,-0.269,-0.297,-0.462,-0.33,-0.412,-0.338,-0.441,-0.113,-0.0825,-0.0367,0.103,-0.0869,-0.00408,0.0113,0.0923,0.255,0.419,0.467,0.481,0.265,0.376,0.381,0.353,,,,,,,,
CCN1CCN(Cc2ccc(-c3cc4c(N[C@H](C)c5ccccc5)ncnc4[nH]3)cc2)CC1,-0.0711,-0.0709,-0.153,-0.452,-0.2,-0.171,-0.217,-0.348,-0.00551,0.0118,0.0153,0.0829,-0.206,-0.119,-0.121,-0.0824,0.45,0.538,0.553,0.545,0.314,0.416,0.435,0.409,,,,,,,,
Cc1ccc([N+](=O)[O-])cc1S(=O)(=O)N(C)/N=C/c1cnc2ccc(Br)cn12,0.193,0.193,0.103,-0.15,0.507,0.599,0.585,0.539,0.346,0.371,0.418,0.47,0.969,0.975,0.981,0.985,0.675,0.726,0.736,0.726,0.775,0.854,0.868,0.889,,,,,,,,
COc1cc2c(cc1O)CC[C@@H]1[C@@H]2CC[C@]2(C)[C@@H](O)CC[C@@H]12 [2-Methoxyestradiol],-0.258,-0.3,-0.405,-0.422,-0.594,-0.529,-0.534,-0.63,-0.116,-0.0531,0.00475,0.11,0.704,0.761,0.783,0.814,,,,,,,,,-0.0505,-0.0559,-0.104,-0.0895,0.719,0.771,0.777,0.788
O=C(O)C1(C(=O)O)CCC1.[NH2-].[NH2-].[Pt+2] [Carboplatin],-0.0898,-0.143,-0.162,-0.249,-0.121,-0.164,-0.182,-0.229,-0.0315,0.0327,0.0748,0.141,0.0161,0.0456,0.0793,0.221,0.458,0.519,0.538,0.54,0.528,0.554,0.565,0.569,,,,,,,,
C/C(=C\C(=O)Nc1ccccc1C(=O)O)c1ccc2ccccc2c1,,,-0.0819 and -0.194,-0.258 and -0.514,,,,,-0.0301 and -0.033,,0.025 and 0.0323,,-0.0817 and -0.0426,,,0.0333 and 0.0305,,,,,,,,,,0.0133 and 0.0332,,,-0.0224 and -0.014,,-0.0613 and -0.0571,-0.273 and -0.127
CN(C)CCCN=c1c2ccccc2n(C)c2[nH]c(=O)n(C)c(=O)c12,0.0709,0.0541,0.026,-0.0499,-0.0848,-0.0419,-0.079,-0.137,0.0369,0.0857,0.138,0.24,0.0936,0.125,0.147,0.272,,,,,,,,,,,,,,,,
CCN(CC)CCNC(=O)c1c(C)[nH]c(/C=C2\C(=O)Nc3ccc(F)cc32)c1C [Sunitinib Malate (Sutent)],-0.117,-0.163,-0.216,-0.511,-0.295,-0.315,-0.325,-0.492,-0.0903,-0.0528,-0.026,0.0273,-0.0792,-0.017,-0.0458,-0.033,,,,,,,,,,,,,,,,
C[C@@H]1CCN(C(=O)CC#N)C[C@@H]1N(C)c1ncnc2[nH]ccc12,,,,-0.145 and -0.158,,,,-0.23 and -0.152,-0.0798 and -0.0527,,,,-0.1 and -0.107,,,,0.396 and 0.421,0.461 and 0.516,0.484 and 0.536,0.5 and 0.538,0.367 and 0.379,0.424 and 0.434,0.412 and 0.435,0.396 and 0.419,,,,,,,-0.0604 and -0.0478,
Cc1cccc(-c2nn3c(c2-c2ccnc4ccc(C(N)=O)cc24)CCC3)n1,-0.233,-0.26,-0.269,-0.342,-0.0721,-0.126,-0.16,-0.229,-0.116,-0.0664,-0.0409,0.0836,0.0167,0.0206,-0.00167,0.117,0.371,0.487,0.502,0.523,0.372,0.444,0.459,0.437,,,,,,,,
